Screens (PubChem)
The full list was thinned out, with hits kept by preference.
LmPK inhibitor = qHTS Assay for Inhibitors of Leishmania Mexicana Pyruvate Kinase (LmPK); AID 1721, 2009; hit rate 0.37% among 290,000; purified LmPK, Kinase-Glo ATP luminescence, 1 h; Q27686; Potency, µM (titrated, usually from 57.5 µM), hits mostly inhibitors
Target sequence (Q27686 whole entry, looked up): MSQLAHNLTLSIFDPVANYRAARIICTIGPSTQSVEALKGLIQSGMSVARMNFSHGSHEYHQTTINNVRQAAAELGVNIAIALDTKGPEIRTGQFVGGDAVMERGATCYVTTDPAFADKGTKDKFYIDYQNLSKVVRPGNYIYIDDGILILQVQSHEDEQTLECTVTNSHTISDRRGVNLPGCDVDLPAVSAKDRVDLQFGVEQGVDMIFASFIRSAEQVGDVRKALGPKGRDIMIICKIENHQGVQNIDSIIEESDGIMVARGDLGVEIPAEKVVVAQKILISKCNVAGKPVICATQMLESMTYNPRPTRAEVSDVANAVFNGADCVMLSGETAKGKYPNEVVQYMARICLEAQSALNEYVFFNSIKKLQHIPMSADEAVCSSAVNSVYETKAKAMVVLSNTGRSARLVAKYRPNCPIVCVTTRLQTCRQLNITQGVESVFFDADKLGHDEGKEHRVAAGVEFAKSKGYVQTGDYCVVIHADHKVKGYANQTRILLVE
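0.1 nM LmPK, 0.5 mM PEP, 0.1 mM ADP; 50 mM imidazole pH 7.2, 7 mM MgCl2, 50 mM KCl; 1 h RT. Kinase-Glo luminescence readout, normalized to no-enzyme (full inhibition) and uninhibited wells.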
Shiga inhibitor = A qHTS for Small Molecule Inhibitors of Shiga Toxin. Vero cells, Shiga toxin protein synthesis inhibition reporter. AID 2315, 2010. inhibition, % at 38.7 µM. hit rate 9.2% among 290,000; in the data active = inhibition mostly above about 28%, no sharp cut-off; inactive = mostly below about 43%
CHX counter = Cycloheximide Counterscreen for Small Molecule Inhibitors of Shiga Toxin; cell reporter, cycloheximide protein synthesis inhibition counterscreen; max response, %; hit rate 12% among 300,000; AID 2314, 2010; in the data active = max response mostly above about 13%, no sharp cut-off; inactive = mostly below about 14%; also: read at 38.3 µM for the half of the compounds with a filed dose
Tb PYK inh = qHTS of Trypanosoma Brucei Inhibitors; pyruvate kinase (Trypanosoma brucei), Q57TT1; hit rate 0.12% among 410,000; Potency, µM (titrated, usually from 76.8 µM), usual class: inhibitors; TbPYK enzyme, Kinase-Glo Plus ATP luminescence, 45 min; also: nearly all actives have a fitted effect of over 50% in size
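Quantitative HTS: titrated library compounds versus trypanosomal pyruvate kinase in TEA buffer (pH 7.2) containing KCl, MgCl2, BSA and Tween-20. Reactions were initiated with ADP, 130 uM final. Kinase-Glo Plus luminescence was read after 45 min at RT.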
FBPA Giardia inh = qHTS Assay for Inhibitors of Fructose-1,6-bisphosphate Aldolase from Giardia Lamblia. purified Giardia FBPA. Potency, µM (highest dose often 59.6 µM), most hits filed as inhibitors. hit rate 0.71% among 290,000. AID 2451, 2010; also: nearly all actives have a fitted effect of over 55% in size
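Giardia FBPA (40 nM reagent) was preincubated 10 min at RT with compound (up to 57.5 uM final), then substrate plus GAPDH/TPI/NAD/arsenate coupling system with diaphorase/resazurin was added; resorufin fluorescence (525/598 nm) was read after 20 min.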
RE007 growth inh = qHTS Assay for Inhibitors of the HIV-1 protein Vpr; S. pombe RE007 Vpr strain, BacTiter-Glo ATP luminescence, 24 h; Potency, µM (series often up to 92.2 µM), hits mostly inhibitors; hit rate 0.21% among 360,000; AID 651644, 2012; active = well fitted falling curve with a large enough effect; inconclusive = small, poorly fitted or top-dose-only effect; inactive = no such curve, though single readings can be large or run the other way; also: nearly all actives have a fitted effect of over 50% in size
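Fission yeast strain RE007, carrying one chromosomally integrated HIV-1 vpr copy, was seeded at OD 0.01 in PMG+AL medium with 23 nL pinned compound. After 24 h at 30 °C and 99% humidity, viability was read by BacTiter-Glo luminescence.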
Each line names hits and unclear results; the compound was inactive in the other large screens. Unless noted, calls follow the shape of the dose curve; as a rule, active = well fitted curve in the direction sought with a large enough effect; inconclusive = small, poorly fitted or top-dose-only effect, or another doubt; inactive = no such curve, though single readings can be large; an effect the other way counts as inactive or inconclusive.

CN(C)S(=O)(=O)c1cccc(C(=O)c2nccn2C)c1	none
CCOC(=O)C(C(=O)OCC)C(Nc1cccc(Br)c1)c1ccccc1 (centres undefined)	RE007 growth inh inconclusive
COc1ccc(NC(=O)NC2(C(=O)N3CCOCC3)CCCCC2)cc1	CHX counter 22
Cc1ccn2c(=O)cc(COc3ccc(NC(=O)COc4ccc(C)c(C)c4)cc3)nc2c1	none (no result: LmPK inhibitor, Shiga inhibitor, CHX counter, FBPA Giardia inh, RE007 growth inh)
COc1cc(O)cc2occ(-c3ccc(O)cc3)c(=O)c12	CHX counter 13.1
CN(C1CCCCC1)S(=O)(=O)c1ccc2c(c1)c(=O)c(C(=O)NCCc1ccccc1)cn2C	none (no result: LmPK inhibitor, Shiga inhibitor, CHX counter, FBPA Giardia inh, RE007 growth inh)
Cc1ccc2[nH]c(C(=O)N3CCOCC3)cc2c1	CHX counter active
COc1cccc(-c2nc(-c3ccncc3)no2)c1	Shiga inhibitor 121, CHX counter 35
Cc1ccc(Cn2ccn(Cc3ccccc3F)c(=O)c2=O)cc1	none (no result: LmPK inhibitor, Shiga inhibitor, CHX counter, FBPA Giardia inh, RE007 growth inh)
CCOC(=O)CN[C@@H](C(=O)N1CC[C@H]1C(=O)NCc1ccc(/C(N)=N/O)cc1)C1CCCCC1	none (no result: LmPK inhibitor, Shiga inhibitor, CHX counter, FBPA Giardia inh, RE007 growth inh)
COC(=O)N/N=C/c1ccc(OC(=O)c2ccco2)c(OC)c1	none
Cc1cc(C)nc(-n2nc(C)c3c2N(Cc2ccccc2)C(=O)CC3c2ccc(Cl)cc2)n1 (centres undefined)	none (no result: LmPK inhibitor, Shiga inhibitor, CHX counter, FBPA Giardia inh, RE007 growth inh)
COc1cccc(N2CCN(Cc3nc(N)nc(Nc4ccccc4)n3)CC2)c1	none
CCc1cc2c(SCC(=O)O)ncnc2s1	none
Cc1ccc(-c2nc(C3CCN(S(C)(=O)=O)CC3)no2)cc1	CHX counter 28
CCOC(=O)/C(C#N)=C/c1ccc(N2CCN(C)CC2)cc1	CHX counter 29
C[C@@H]1C(=O)O[C@H]2[C@H](O)[C@@]34[C@H]5CC(C(C)(C)C)[C@]36[C@H](OC(=O)[C@H]6O)O[C@]4(C(=O)O5)[C@@]12O (some centres undefined)	none (no result: LmPK inhibitor, Tb PYK inh, RE007 growth inh)
COc1ccc(C(c2c(O)ccc3ccccc23)N2CCOCC2)c(OC)c1 (centres undefined)	Shiga inhibitor 65.0
CCOC(=O)C1=C([Si](C)(C)C)c2ccccc2N(S(=O)(=O)C(F)(F)F)C1C(=O)OCC (centres undefined)	none (no result: LmPK inhibitor, Tb PYK inh, RE007 growth inh)
CCOc1ccc2nc(NC(=O)C3CCN(C(=O)c4ccco4)CC3)sc2c1	Shiga inhibitor 74, CHX counter 27
COC(=O)c1sc(-c2ccc(C(C)(C)C)cc2)cc1NC(=O)CCC(=O)O	Shiga inhibitor 64, CHX counter 27, RE007 growth inh inconclusive
CCN1CCC(N2CCN(c3ccc(Cl)cc3)CC2)CC1	none
NC(=O)C1(N2CCCCC2)CCN(C(=O)c2ccc(C#CC3(O)CCCCC3)cc2)CC1	none
O=C(NCCN1CCOCC1)c1cc(-c2ccc(F)cc2)on1	none
Cc1cccc(-n2ncc3c(Nc4ccc(F)cc4)ncnc32)c1	Shiga inhibitor 52, CHX counter 44
O=C(/C=C/c1ccccc1F)c1ccoc1	Shiga inhibitor 122.8, CHX counter 25.6, RE007 growth inh inconclusive
c1ccc(-c2cn(C[C@H]3CC[C@@H]([C@@H]4CC[C@H](Cn5cc(-c6ccccc6)nn5)O4)O3)nn2)cc1	none
CCc1ccc(NC(=O)COc2ccc(/C=C(/C#N)c3nc4ccccc4[nH]3)cc2OC)cc1	Shiga inhibitor active, CHX counter 22
CC(=O)c1ccc(N2CCN(S(=O)(=O)c3cc(-c4onc(C)c4C)ccc3C)CC2)cc1	none (no result: LmPK inhibitor, Shiga inhibitor, CHX counter, FBPA Giardia inh, RE007 growth inh)
Cc1ccc(C(=O)c2cncc(Br)c2)cc1	CHX counter 22
COc1ccc(-c2nc3ccncc3[nH]2)cc1OC	none
O=S(=O)(c1ccc(=S)[nH]c1)N1CCCCCC1	none (no result: LmPK inhibitor, Shiga inhibitor, CHX counter, FBPA Giardia inh)
O=C(c1cc(COc2ccc3c(c2)CCCC3)on1)N1CCCC1	Shiga inhibitor 51, CHX counter 47 (no result: Tb PYK inh, FBPA Giardia inh, RE007 growth inh)
CC(C)(C)C1CCc2c(sc3nc(SCC(=O)O)nc(N)c23)C1 (centres undefined)	LmPK inhibitor 25µM, CHX counter 16, Tb PYK inh inconclusive
O=C(Nc1nccs1)c1ccccc1N=Cc1ccccc1	Shiga inhibitor 47.9, CHX counter 24.9
CCCn1c2ccccc2c2cnn(CC(=O)NCCc3ccc(C)cc3)c(=O)c21	none (no result: LmPK inhibitor, Shiga inhibitor, CHX counter, FBPA Giardia inh, RE007 growth inh)
COc1ccc(C(=O)Nc2c(C(=O)c3ccccc3)oc3ccccc23)cc1	none (no result: LmPK inhibitor, Shiga inhibitor, CHX counter, FBPA Giardia inh, RE007 growth inh)
O=C(NCCc1ccccc1)C(=O)NCC(c1ccc2c(c1)OCO2)N1CCOCC1 (centres undefined)	none (no result: LmPK inhibitor, Shiga inhibitor, CHX counter, FBPA Giardia inh, RE007 growth inh)
Cc1nnc(NC(=O)c2ccccc2F)s1	Shiga inhibitor 36, CHX counter 17
Cc1ccc(C(=O)Nc2ccccc2C(=O)N2CCN(c3ccccc3)CC2)cc1	none
O=S(=O)(c1ccccc1)N1CCN(c2nc(-c3ccc(F)cc3)nc3cc(Cl)ccc23)CC1	none (no result: LmPK inhibitor, Tb PYK inh, FBPA Giardia inh, RE007 growth inh)
Cc1ccc(S(=O)(=O)N(Cc2cc3cc4c(cc3[nH]c2=O)OCCO4)CC2CCCO2)cc1 (centres undefined)	none
O=C1/C(=C/c2cccs2)NC(=S)N1C1CC1	Shiga inhibitor active, RE007 growth inh inconclusive
O=C(Nc1ccc(Br)cc1)c1cc([N+](=O)[O-])cc([N+](=O)[O-])c1	none (no result: Shiga inhibitor)
O=C(NC(NC(=S)Nc1ccccc1C(=O)O)C(Cl)(Cl)Cl)c1ccco1 (centres undefined)	Shiga inhibitor 45.1, CHX counter 31.2
Cn1ccnc1C(=O)c1cccc(Br)c1	Shiga inhibitor 39.5, CHX counter 16.5
Cc1ccc(N2C(=O)c3ccccc3C2C(=O)c2ccc(O)cc2O)cc1 (centres undefined)	none
Cc1cccc(NC(=O)COc2ccccc2)c1	Shiga inhibitor 128.9, CHX counter 33.4
CSc1nc(-c2ccco2)nn1C(=O)c1cccs1	none
CC(=O)Nc1cccc(NC(=O)c2ccc(Br)cc2)c1	CHX counter 27.5
